The panel holds about 83,000 compounds, 20% with a hit somewhere; the sample as a whole holds those more often.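 Results are percent growth after 48 hours of single-concentration exposure. 100 means growth as in untreated cells, lower positive values show inhibition; negative values down to -100 show cell death.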 Unmarked numbers belong to inactive results. Active and inactive are the calls of the source. How the source made its calls: active means growth percent below 10; inactive means the rest.
Key:
Test in all cases: NCI-60 one-dose screen, 48 h (100 = growth as untreated, 0 = no growth, -100 = all killed)
Settings in all cases: 10 µM unless noted
HCT-15 colon = tested on: HCT-15 colon
HT29 colon = tested on: HT29 colon
SNB-75 CNS = tested on: SNB-75 CNS
U251 CNS = tested on: U251 CNS
PC-3 prostate = tested on: PC-3 prostate
SK-MEL-5 melanoma = tested on: SK-MEL-5 melanoma
UACC-62 melanoma = tested on: UACC-62 melanoma
LOX IMVI melanoma = tested on: LOX IMVI melanoma
SK-MEL-28 melanoma = tested on: SK-MEL-28 melanoma
SK-MEL-2 melanoma = tested on: SK-MEL-2 melanoma
EKVX NSCLC = tested on: EKVX NSCLC
SN12C renal = tested on: SN12C renal
UO-31 renal = tested on: UO-31 renal
TK-10 renal = tested on: TK-10 renal
ACHN renal = tested on: ACHN renal
CAKI-1 renal = tested on: CAKI-1 renal
A498 renal = tested on: A498 renal
CCRF-CEM leukemia = tested on: CCRF-CEM leukemia
MOLT-4 leukemia = tested on: MOLT-4 leukemia
SNB-19 CNS = tested on: SNB-19 CNS

| Compound | growth (HCT-15 colon) | growth (HT29 colon) | growth (SNB-75 CNS) | growth (U251 CNS) | growth (PC-3 prostate) | growth (SK-MEL-5 melanoma) | growth (UACC-62 melanoma) | growth (LOX IMVI melanoma) | growth (SK-MEL-28 melanoma) [%] | growth (SK-MEL-2 melanoma) | growth (EKVX NSCLC) | growth (SN12C renal) [%] | growth (UO-31 renal) | growth (TK-10 renal) | growth (ACHN renal) | growth (CAKI-1 renal) | growth (A498 renal) | growth (CCRF-CEM leukemia) | growth (MOLT-4 leukemia) | growth (SNB-19 CNS) [%] |
| --- | --- | --- | --- | --- | --- | --- | --- | --- | --- | --- | --- | --- | --- | --- | --- | --- | --- | --- | --- | --- |
| CS(=O)(=O)c1ccc(C(=O)N2N=C(c3ccccc3)CC2c2ccc3c(c2)OCO3)cc1 (configuration not stated) | 85.7% | 104% | 88.2% | 91.4% | 85.1% | 101% | 96.4% | 95.5% | 106 | 89.8% | 93.4% | 94.4 | 66.5% | 107% | 107% | 92.5% | 86.2% | 105% | 52.4% | – |
| Cc1ccncc1NC=O | 104% | 111% | 103% | 101% | 99% | 101% | 101% | 104% | – | 108% | 101% | 110 | 96.2% | – | 115% | 95.8% | 103% | 104% | 108% | 102 |
| Nc1ncnc2c1N=C(c1ccc3c(c1)OCO3)CC(c1ccc(Cl)cc1)N2 (configuration not stated) | 63.6% | 69.8% | 48.5% | 74% | 62.6% | 78% | 60.3% | 76.2% | – | 58.1% | 71.1% | 93.3 | – | 99.7% | 77.8% | 74% | 87% | -33.1% (active) | 69.4% | 67.8 |
| C=C(C)[C@@H]1CC[C@]2(C(=O)NS(=O)(=O)c3ccccc3)CC[C@]3(C)[C@H](CC[C@@H]4[C@@]5(C)CC[C@H](OC(=O)NS(=O)(=O)c6ccccc6)C(C)(C)[C@@H]5CC[C@]43C)[C@@H]12 | 5.41% (active) | 20.8% | 45.3% | 13% | 7.83% (active) | -24.6% (active) | -83.1% (active) | 4.7% (active) | – | -6.1% (active) | 27.5% | – | – | 24% | 14.6% | 24.8% | -2.66% (active) | – | – | 14.4 |
| COc1ccc(/C=C/c2nc3ccccc3c(=O)n2-c2ccc(C#Cc3ccc(C(C)(C)C)cc3)cc2C)c(OC)c1 | 59.3% | 78% | 99.4% | 75.3% | 53% | 69.7% | 72.6% | 80% | – | 104% | – | 89.6 | 79.5% | 101% | – | 76.9% | 110% | 75.8% | 76.5% | 105 |
| S=C(Nc1ccc(Cl)cc1)Nc1ccc(Cl)cc1 (tested in a mixture with another compound) | 9.22% (active) | 1.05% (active) | 16.8% | -36.6% (active) | 3.81% (active) | -61.3% (active) | 13.8% | 5.65% (active) | – | -32.7% (active) | -4.98% (active) | 11.1 | -5.47% (active) | 1.45% (active) | – | -20.3% (active) | -8.63% (active) | – | 15.3% | 24.7 |
| CC(C)CC1NC(=O)C(CC(C)C)N(CO)C1=O (configuration not stated) | 103% | 94.3% | 93.4% | 111% | 97.3% | 104% | 96.9% | 106% | – | 93.9% | 115% | 99.4 | 84.5% | 97.9% | 108% | 99.8% | 95.9% | 84.7% | 92.7% | 99.6 |
| CCCCCCCC/C=C/CCCCCCCC1=NC(C)(C)CN1c1ccccc1 | 80.5% | 66.8% | 90% | 84.5% | 64% | 92.4% | 75.2% | 85.3% | – | 92.6% | 105% | – | 61.7% | 118% | 101% | 90.1% | 105% | 64.2% | – | 87.8 |
| CCN(CC)c1ccc(/C=N/N=C(N)N)cc1 | 41.2% | 9.78% (active) | 40.2% | 46.9% | 30.7% | 40.2% | 48.4% | 55.5% | – | 49.1% | 76.5% | 67.3 | 51.4% | – | 43.6% | 45.1% | 43.9% | – | 49.1% | 73.6 |
| COc1cc2c(c(OC)c1O)C(=O)C(OC)C(c1ccc(O)c(O)c1)O2 (configuration not stated) | 3.6% (active) | 46.8% | -8.14% (active) | 15.4% | -22.3% (active) | -23.6% (active) | 29.3% | 12.9% | – | 46.9% | 46.8% | 26.6 | 44.8% | 66.1% | 21.6% | 28.4% | -18.3% (active) | -5.15% (active) | 9.18% (active) | 21 |
| COc1ccc2c(c1)OC1=C(C(=O)OC1)C2c1cc(OC)c2c(c1)OCCO2 (configuration not stated) | 12.8% | 5.47% (active) | 30% | 20.5% | 25.6% | -17.7% (active) | 36.3% | 21.3% | 45.4 | 41.3% | 55.5% | 27.5 | 46.2% | 76.2% | 27.8% | 48.1% | -1.6% (active) | 15% | 20.8% | – |
| COc1ccc(/C=C/c2nc(NCCCN(C)C)c3ccccc3n2)cc1 | 86.6% | 11.5% | 42.8% | -48.4% (active) | – | 32.3% | 104% | -67.1% (active) | 77.5 | -50.9% (active) | 64.3% | 86.7 | 81.9% | 89.3% | 122% | 87.7% | 93.6% | – | -46% (active) | 100 |
| CC(C)(C)[Si](C)(C)OC1[C@@H](O[Si](C)(C)C(C)(C)C)[C@@H](CNC(=O)NC(=O)NC(=O)CI)O[C@H]1n1cnc2c(NC(=O)Nc3ccccc3)ncnc21 (some centres not stated) | 83.1% | -39.8% (active) | 68.1% | 32.5% | 14.7% | 102% | 75.4% | -80.7% (active) | – | 92.8% | 56.5% | 84.1 | -89.2% (active) | 46.6% | -22.7% (active) | 47.8% | 73.8% | – | 29.6% | 103 |
| CCOC(=O)N1C2CCC(C2)N1C(=O)OCC | 106% | 107% | 71.6% | 99.1% | 105% | 104% | 98.2% | 99.7% | – | 99% | 113% | 105 | 95.6% | 94.7% | 106% | 106% | 115% | 100% | 93% | 100 |
| C=C1C(=O)O[C@H]2[C@H]1CC/C(COC(=O)NCc1cccc(OC)c1)=C\CC[C@@]1(C)O[C@@H]21 | -3.38% (active) | -29.9% (active) | 71.1% | 39.4% | 40.1% | 29.8% | 31.5% | 5.61% (active) | – | 40.9% | 54.8% | 31.6 | -9.04% (active) | -11.7% (active) | 2.37% (active) | 10.4% | 81.1% | -15% (active) | -7.57% (active) | 69.9 |
| COc1cccc(N2CCN(c3ncnc4cc[nH]c34)CC2)c1 | 83% | 73.2% | 84% | 66.9% | 53% | -0.321% (active) | 58.8% | 51.6% | – | 64.7% | 50.1% | 85.5 | 65% | 52.8% | 59.6% | 71.6% | 41.3% | 60.9% | 29.6% | 66.2 |
| Clc1nnc2c3ccccc3ccn12 | 99.9% | 113% | 82.2% | 102% | 93% | 97.7% | 102% | 109% | 119 | 108% | 105% | 109 | 98.8% | 106% | 105% | 93% | 106% | 92.6% | 104% | – |
